Measurements taken from PubChem BioAssay (NCATS).
Inconclusive results are not listed. Active and inactive are the calls of the source. Calls follow the shape of the dose curve; as a rule, active = well fitted curve in the direction sought with a large enough effect; inconclusive = small, poorly fitted or top-dose-only effect, or another doubt; inactive = no such curve, though single readings can be large; an effect the other way counts as inactive or inconclusive.

Assays:
[1] = Quantitative High-Throughput drug screen in 47 multiple myeloma cell lines against the NCATS MIPE library collection: JIM3_ECACC cell viability assay (AID 1918963; also: nearly all actives have a fitted effect of over 35% in size)
Method in brief: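 Inhibition of cell viability is measured here. Each line was plated at 500 cells per well, treated with MIPE 4.0 drugs, kept 48 hours at 37C, then assayed for ATP content by CellTiter-Glo luminescence.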

[2] = Quantitative High-Throughput drug screen in 47 multiple myeloma cell lines against the NCATS MIPE library collection: JIM1_ECACC cell viability assay (AID 1918964)
Method in brief: (§1)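 Steps: seed 500 cells per well; pin-transfer MIPE 4.0 library; incubate 48 h at 37C, 5% CO2, humidified; add CellTiter-Glo, 5 min room temperature; read luminescence.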

[3] = Quantitative High-Throughput drug screen in 47 multiple myeloma cell lines against the NCATS MIPE library collection: INA6_PLB cell viability assay (AID 1918965; also: nearly all actives have a fitted effect of over 55% in size)
Method in brief: (§2)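 qHTS of the MIPE 4.0 collection: 500 myeloma cells/well, 48 h drug exposure at 37C in 5% CO2, then CellTiter-Glo for 5 min at room temperature before luminescence reading.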

[4] = Quantitative High-Throughput drug screen in 47 multiple myeloma cell lines against the NCATS MIPE library collection: JJN3_DSMZ cell viability assay (AID 1918966; also: nearly all actives have a fitted effect of over 50% in size)
Method in brief: as §1

[5] = Quantitative High-Throughput drug screen in 47 multiple myeloma cell lines against the NCATS MIPE library collection: H1112_PLB cell viability assay (AID 1918967; also: nearly all actives have a fitted effect of over 30% in size)
Method in brief: as §1

[6] = Quantitative High-Throughput drug screen in 47 multiple myeloma cell lines against the NCATS MIPE library collection: Karpas25_ECACC cell viability assay (AID 1918968; also: nearly all actives have a fitted effect of over 35% in size)
Method in brief: as §1

[7] = Quantitative High-Throughput drug screen in 47 multiple myeloma cell lines against the NCATS MIPE library collection: KMS12BM_JCRB cell viability assay (AID 1918971); also: nearly all actives have a fitted effect of over 35% in size
Method in brief: (§3)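 Myeloma cell lines, 500 cells per well, exposed to MIPE 4.0 library compounds for 48 h at 37C, 5% CO2. Viability from ATP by CellTiter-Glo luminescence; normalised to DMSO (100%) and media-only (0%) wells.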

[8] = Quantitative High-Throughput drug screen in 47 multiple myeloma cell lines against the NCATS MIPE library collection: KMS12PE_JCRB cell viability assay (AID 1918972); also: nearly all actives have a fitted effect of over 30% in size
Method in brief: as §2

[9] = Quantitative High-Throughput drug screen in 47 multiple myeloma cell lines against the NCATS MIPE library collection: KMS26_JCRB cell viability assay (AID 1918975); also: nearly all actives have a fitted effect of over 45% in size
Method in brief: as §3

[10] = Quantitative High-Throughput drug screen in 47 multiple myeloma cell lines against the NCATS MIPE library collection: MMM1_PLB cell viability assay (AID 1918976); also: nearly all actives have a fitted effect of over 35% in size
Method in brief: (§4)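 Viability after 48 h drug exposure was measured as ATP-dependent luminescence. Cells, 500 per well, sat at 37 °C under 5% CO2; DMSO wells set 100%, media-only wells 0%.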

[11] = Quantitative High-Throughput drug screen in 47 multiple myeloma cell lines against the NCATS MIPE library collection: MOLP8_DSMZ cell viability assay (AID 1918977); also: nearly all actives have a fitted effect of over 45% in size
Method in brief: as §4

[12] = Quantitative High-Throughput drug screen in 47 multiple myeloma cell lines against the NCATS MIPE library collection: NCIH929_DSMZ cell viability assay (AID 1918978); also: nearly all actives have a fitted effect of over 35% in size
Method in brief: as §4

[13] = Quantitative High-Throughput drug screen in 47 multiple myeloma cell lines against the NCATS MIPE library collection: MM1S_ATCC cell viability assay (AID 1918980); also: nearly all actives have a fitted effect of over 45% in size
Method in brief: as §4

[14] = Quantitative High-Throughput drug screen in 47 multiple myeloma cell lines against the NCATS MIPE library collection: MM1R_ATCC cell viability assay (AID 1918981); also: nearly all actives have a fitted effect of over 35% in size
Method in brief: as §4

[15] = Quantitative High-Throughput drug screen in 47 multiple myeloma cell lines against the NCATS MIPE library collection: LP1_DSMZ cell viability assay (AID 1918982); also: nearly all actives have a fitted effect of over 35% in size
Method in brief: as §4

[16] = Quantitative High-Throughput drug screen in 47 multiple myeloma cell lines against the NCATS MIPE library collection: KMS28PE_JCRB cell viability assay (AID 1918983); also: nearly all actives have a fitted effect of over 35% in size
Method in brief: as §4

[17] = Quantitative High-Throughput drug screen in 47 multiple myeloma cell lines against the NCATS MIPE library collection: KMS27_JCRB cell viability assay (AID 1918970); also: nearly all actives have a fitted effect of over 30% in size
Method in brief: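 KMS27_JCRB myeloma cells, 500 per well, exposed 48 h at 37 C, 5% CO2 to MIPE 4.0 compounds. Viability from ATP by CellTiter-Glo luminescence, normalized to DMSO (100%) and medium-only (0%) wells.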

[18] = Quantitative High-Throughput drug screen in 47 multiple myeloma cell lines against the NCATS MIPE library collection: KMS20_JCRB cell viability assay (AID 1918973); also: nearly all actives have a fitted effect of over 45% in size
Method in brief: as §1

[19] = Quantitative High-Throughput drug screen in 47 multiple myeloma cell lines against the NCATS MIPE library collection: KMS21BM_JCRB cell viability assay (AID 1918974); settings: ATP luminescence, 48 h; viability: at 45.8 µM (top of the series) unless noted
Method in brief: as §1

[20] = Quantitative High-Throughput drug screen in 47 multiple myeloma cell lines against the NCATS MIPE library collection: OCIMY1_PLB cell viability assay (AID 1918979); also: nearly all actives have a fitted effect of over 35% in size
Method in brief: as §4

Measured: Potency
Potency is read from the fitted curve at half-maximal effect.

O=C(Cc1ccc(-c2ccc(OCCN3CCOCC3)cc2)cn1)NCc1ccccc1
active: [1] 0.0166 µM | [2] 0.0074 µM | [3] 0.0166 µM | [4] 0.132 µM | [5] 0.0187 µM | [6] 0.0418 µM | [7] 0.0372 µM | [8] 0.0148 µM | [9] 0.0833 µM | [10] 14.8 µM | [11] 0.0833 µM | [12] 0.0935 µM | [13] 0.132 µM | [14] 0.187 µM | [15] 0.0418 µM | [16] 0.0469 µM

O=C(O)c1ccc2cc(-c3ccc(O)c(C45CC6CC(CC(C6)C4)C5)c3)ccc2c1
active: [1] 3.72 µM | [2] 0.332 µM | [3] 0.264 µM | [5] 0.418 µM | [6] 1.48 µM | [17] 0.187 µM | [7] 4.69 µM | [8] 0.526 µM | [10] 18.7 µM | [11] 1.32 µM | [13] 1.32 µM | [14] 0.662 µM | [15] 20.9 µM | [16] 3.32 µM

COc1cc(C(C)C)c2c(c1)S(=O)(=O)N(COc1cc(=O)n3cccc(OCCN4CCCCC4)c3n1)C2=O
inactive: [20]
active: [1] 18.7 µM | [2] 18.7 µM | [3] 13.2 µM | [4] 5.26 µM | [5] 14.8 µM | [6] 13.2 µM | [17] 18.7 µM | [8] 23.5 µM | [18] 18.7 µM | [19] 18.7 µM | [12] 20.9 µM | [13] 11.8 µM

Nc1ccccc1NC(=O)c1ccc(CNc2nccc(-c3cccnc3)n2)cc1
active: [1] 2.64 µM | [2] 1.32 µM | [3] 0.296 µM | [5] 2.64 µM | [6] 0.833 µM | [17] 2.64 µM | [7] 1.32 µM | [8] 0.469 µM | [18] 0.743 µM | [19] 0.662 µM | [9] 1.32 µM | [11] 1.18 µM | [12] 1.18 µM | [20] 3.32 µM | [13] 0.935 µM | [14] 0.743 µM | [15] 2.09 µM | [16] 2.96 µM

Cc1cc(Nc2cc(CN3CCOCC3)c3nc(C)c(Cc4ccc(Cl)cc4F)n3n2)n[nH]1
active: [1] 4.69 µM | [2] 0.418 µM | [3] 2.35 µM | [4] 18.7 µM | [5] 23.5 µM | [6] 20.9 µM | [7] 5.26 µM | [18] 5.26 µM | [10] 14.8 µM | [11] 20.9 µM | [12] 26.4 µM | [13] 20.9 µM | [14] 18.7 µM

Cn1cncc1[C@@](N)(c1ccc(Cl)cc1)c1ccc2c(c1)c(-c1cccc(Cl)c1)cc(=O)n2C
active: [1] 16.6 µM | [2] 0.935 µM | [3] 4.69 µM | [4] 8.33 µM | [6] 4.18 µM | [17] 7.43 µM | [7] 14.8 µM | [8] 3.32 µM | [18] 11.8 µM | [19] 16.6 µM | [10] 14.8 µM | [11] 7.43 µM | [12] 5.26 µM | [13] 6.62 µM | [14] 23.5 µM

COC(=O)c1ccc2c(C(=Nc3ccc(N(C)C(=O)CN4CCN(C)CC4)cc3)c3ccccc3)c(O)[nH]c2c1
active: [1] 6.62 µM | [2] 0.0469 µM | [3] 8.33 µM | [4] 2.35 µM | [6] 11.8 µM | [7] 16.6 µM | [18] 2.64 µM | [19] 0.0526 µM | [9] 2.64 µM | [10] 7.43 µM | [11] 9.35 µM | [12] 5.9 µM | [13] 1.18 µM | [14] 14.8 µM

Cc1cnc(Nc2ccc(F)cc2Cl)nc1-c1c[nH]c(C(=O)N[C@H](CO)c2cccc(Cl)c2)c1
active: [1] 16.6 µM | [2] 7.43 µM | [3] 9.35 µM | [5] 16.6 µM | [6] 14.8 µM | [17] 6.62 µM | [7] 23.5 µM | [18] 3.32 µM | [9] 20.9 µM | [10] 16.6 µM | [11] 23.5 µM | [12] 16.6 µM | [20] 26.4 µM | [13] 16.6 µM | [14] 16.6 µM | [15] 18.7 µM

N#CCNC(=O)c1ccc(-c2ccnc(Nc3ccc(N4CCOCC4)cc3)n2)cc1
active: [1] 13.2 µM | [3] 1.32 µM | [4] 13.2 µM | [5] 18.7 µM | [6] 9.35 µM | [7] 14.8 µM | [8] 5.26 µM | [18] 13.2 µM | [9] 18.7 µM | [10] 18.7 µM | [11] 11.8 µM | [12] 9.35 µM | [13] 18.7 µM | [14] 9.35 µM | [15] 20.9 µM | [16] 18.7 µM
inactive: [2]

Cn1c2ccccc2c2c3c(c4c5ccccc5n(CCC#N)c4c21)CNC3=O
active: [1] 6.62 µM | [2] 0.526 µM | [3] 0.0833 µM | [4] 3.32 µM | [5] 2.09 µM | [6] 1.87 µM | [7] 16.6 µM | [18] 1.48 µM | [9] 14.8 µM | [10] 10.5 µM | [11] 10.5 µM | [12] 1.87 µM | [13] 2.09 µM | [14] 1.66 µM | [15] 14.8 µM | [16] 14.8 µM
